Reference: PubChem BioAssay AID493185 (National Center for Advancing Translational Sciences (NCATS), 2011)
Activity calls are given as the source filed them. Calls follow the shape of the dose curve; as a rule, active = well fitted activation curve with a large enough effect; inconclusive = small, poorly fitted or top-dose-only effect; inactive = no such curve, though single readings can be large or run the other way.

test: Counterscreen for Identifying a Potential Treatment of Ataxia-Telangiectasia: Hit Validation; conditions: cell-free AlphaLISA/AlphaScreen artifact counterscreen, PBS only, no cells; series mostly up to 76.9 µM; activation: at the top concentration; also: 0% is about no effect
Outline: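 Cell-free AlphaLISA counterscreen: compounds (up to 76.7 uM final) in PBS with detection mix of anti-pKAP1 and anti-KAP1 antibodies on donor/acceptor beads plus lysis buffer, incubated 6 hr at 25C before AlphaScreen read.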

SMILES	activation
COc1ccc(/C=N/Nc2nc(=O)[nH]nc2C)cc1OC	3.28% (inactive)
CC(=O)Nc1ccc(S(=O)(=O)NCC2(N3CCOCC3)CCCCC2)cc1	-7.69% (inactive)
CC12CCC(C(=O)NNc3ccc([N+](=O)[O-])cc3)(OC1=O)C2(C)C (stereo not given)	0% (inactive)
CCn1nc(C)c(CNC(=O)c2cc(COc3ccc(F)cc3Cl)on2)c1C	-11.3% (inactive)
CCn1nc(C)c(/C=N/NC(=O)Cn2cncn2)c1C	10.7% (inactive)
CCCN1C2CCCC1CC(NC(=S)Nc1cccc(C)c1C)C2 (stereo not given)	5.38% (inactive)
COc1ccc(CNC(=O)CN2C(=O)CSc3ccc(S(=O)(=O)N4CCOCC4)cc32)c(OC)c1	-11.3% (inactive)
COc1ccc(N(CCC#N)C(=O)/C(C#N)=C\c2cccs2)cc1	-12% (inactive)
CN(C)S(=O)(=O)c1ccc(NC(=O)c2ccc([N+](=O)[O-])cc2)cc1	-0.82% (inactive)
CC(CCc1ccccc1)NC(=O)COC(=O)c1ccc(F)cc1 (stereo not given)	2.46% (inactive)
CN(C)C(=O)c1nc2ccc(Cl)cn2c1CNCc1cccc(OC(F)(F)F)c1	-11.3% (inactive)
CCn1c(SCc2cccc(F)c2)nnc1-c1ccncc1	6.56% (inactive)
CC(C)NC(=O)c1ccc(COc2ccc(C(C)(C)C)cc2)o1	10.7% (inactive)
C=CS(=O)(=O)c1sc(Cl)c(N2CCOCC2)c1[N+](=O)[O-]	-5.74% (inactive)
CCCc1nn(C)c(C(=O)Nc2ccc(C(C)(C)C)cc2)c1Cl	7.69% (inactive)
Cc1nn(CC(=O)N(C)Cc2ccc(F)cc2)c(C)c1[N+](=O)[O-]	3.01% (inactive)
Cc1oc2c(c(C)cc3oc(=O)c(CC(=O)NCC(=O)NCC(=O)O)c(C)c32)c1C	-5.38% (inactive)
CNC(=S)N(CCO)Cc1cc2cc3c(cc2[nH]c1=O)OCCO3	6.92% (inactive)
Cc1ccccc1S(=O)(=O)Oc1ccc2ccc(O)cc2c1	-9.84% (inactive)
COc1ccc(N2CCN(C(=O)c3cc4cc(Cl)ccc4[nH]3)CC2)cc1	1.5% (inactive)

SMILES	activation
CNC(=S)N/N=C/c1ccc2c(c1)OCCO2	-17.7% (inactive)
COC(=O)c1ccc2[nH]c3cccc(/C(=C/c4ccccc4)c4ccccc4)c3c2c1	4.92% (inactive)
O=C(NC(=O)c1c(F)cccc1F)Nc1ccccc1SC(F)F	9.02% (inactive)
C=C(C)n1c(=O)n(Cc2ccccc2C)c2ccccc21	-0.82% (inactive)
Cc1ccc(OC(=O)c2cc(C)nn2C(C)(C)C)cc1	-13.5% (inactive)
Cc1nc(Nc2ccc(Cl)cc2)c2oc3ccccc3c2n1	0% (inactive)
COc1ccc(NS(=O)(=O)c2ccc(N3CC(O)=C(c4ccccc4)C3=N)cc2)cc1	-13.9% (inactive)
Cc1nn(-c2ccccc2)c2nc(C(Cl)(Cl)Cl)[nH]c(=O)c12	6.56% (inactive)
CC(C)(C)NC(=O)c1cccc2c1-c1ccccc1C2=O	0% (inactive)
O=C(c1cccc(F)c1)N1CCCC(C(=O)N2CCCCCC2)C1 (stereo not given)	6.92% (inactive)
C=CCC(CC)C(=O)NC(=O)N1CCCc2ccccc21 (stereo not given)	-6.15% (inactive)
Fc1ccc(C2=NOC(c3nnc(-c4ccccc4)o3)C2)cc1 (stereo not given)	6.92% (inactive)
CN(C)S(=O)(=O)c1cccc(C(=O)N=C2N=C3C=CC(Cl)=CN3Cc3ccccc32)c1	8.46% (inactive)
CCn1c(=NC(=O)CN2C(=O)CCC2=O)sc2c(OC)ccc(OC)c21	-5.74% (inactive)
Fc1ccc(C2N(c3ccccc3)C(=S)N3CCCN23)cc1 (stereo not given)	-1.54% (inactive)
COc1ccccc1NC(=O)C1CCCN(S(=O)(=O)c2ccc(-n3cnnn3)cc2)C1 (stereo not given)	-3.76% (inactive)
COc1ccc(C(=O)CSc2nc3ncccc3[nH]2)cc1OC	-10.8% (inactive)
COc1ccc(C2(C)CC(C)(C)Nc3ccccc32)cc1 (stereo not given)	-5.74% (inactive)
CC(C)(C)C1CCC2(CC1)SCC(=O)N2c1ccccc1 (stereo not given)	-13.1% (inactive)
COc1cccc(CN(C)CC(=O)NCc2ccc(F)cc2)c1OC	2.46% (inactive)
